Measurements from PubChem BioAssay (NCI).
This is part of a sample that, as a whole, favours compounds with a hit. Of some 79,000 tested, about 15% had one in any assay. Activity calls are given as the source filed them. Cut-off read from the data, not from the text of the source: active = growth inhibition above about 70%; inactive = the rest.

Assays:
[1] = NCI Yeast Anticancer Drug Screen. Data for the rad52 strain (AID 147);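 note: 0% = growth of vehicle-treated control cultures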; settings: S. cerevisiae rad52 mutant growth inhibition, active compounds read high
Summary of the method: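 Compounds are applied to a genetically defined yeast strain lacking normal DNA damage repair, and inhibition of growth is expressed relative to cultures given vehicle only.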

[2] = NCI Yeast Anticancer Drug Screen. Data for the wt1 strain (AID 149);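 note: 0% = growth of vehicle-treated wt1 cultures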; settings: S. cerevisiae wt1 strain (SPY 50644) growth inhibition, active compounds read high
Summary of the method: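 Each compound is tested on wt1 yeast and the loss of growth versus vehicle gives the inhibition value.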

[3] = NCI Yeast Anticancer Drug Screen. Data for the rad50EPP+ strain (AID 151);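 note: 0% = growth of vehicle-treated control cultures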; settings: S. cerevisiae rad50 mutant strain, active compounds read high
Summary of the method: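 Compounds were applied to the rad50EPP+ yeast strain, which bears a defined DNA repair alteration, and growth inhibition was determined relative to vehicle-treated cultures.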

[4] = NCI Yeast Anticancer Drug Screen. Data for the mgt1 strain (AID 153); settings: S. cerevisiae mgt1 mutant growth inhibition, active compounds read high
Summary of the method: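 Strain: mgt1 yeast, one of a set carrying defined DNA damage repair or cell cycle control alterations. Compound-treated growth compared with vehicle.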

[5] = NCI Yeast Anticancer Drug Screen. Data for the rad50 strain (AID 155);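 note: 0% = growth of vehicle-only cultures of the same strain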; settings: S. cerevisiae rad50 strain growth inhibition, active compounds read high
Summary of the method: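 Vehicle-treated cultures provide the reference for the growth inhibition reported for compound-exposed, repair-deficient yeast.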

[6] = NCI Yeast Anticancer Drug Screen. Data for the mec2-1 strain (AID 157); settings: S. cerevisiae mec2-1 strain, active compounds read high
Summary of the method: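 Strain: mec2-1 (DNA repair/cell cycle alteration). Compound exposure, then growth measured; inhibition expressed relative to vehicle.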

[7] = NCI Yeast Anticancer Drug Screen. Data for the sgs1 mgt1 strain (AID 161);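 note: 0% = growth of cultures given vehicle only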; settings: S. cerevisiae sgs1 mgt1 strain, active compounds read high
Summary of the method: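 Read-out: growth inhibition vs vehicle controls. Cells: mutant yeast strain deficient in DNA damage repair.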

[8] = NCI Yeast Anticancer Drug Screen. Data for the CLN2oe strain (AID 163);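 note: 0% = growth of vehicle-only control cultures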; settings: S. cerevisiae CLN2oe strain, active compounds read high
Summary of the method: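 Growth of a genetically modified yeast strain is measured after compound exposure and compared with cultures given vehicle alone.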

[9] = NCI Yeast Anticancer Drug Screen. Data for the cln2 rad14 strain (AID 165);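 note: 0% = growth equal to vehicle treated cultures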; settings: S. cerevisiae cln2 rad14 strain, active compounds read high
Summary of the method: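 Compounds are applied to the cln2 rad14 yeast strain, and growth is then compared with that of vehicle-treated cultures to give inhibition.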

[10] = NCI Yeast Anticancer Drug Screen. Data for the bub3 strain (AID 167); settings: S. cerevisiae bub3 mutant strain, active compounds read high
Summary of the method: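 Mutant yeast screening strain plus compound; vehicle-treated cultures serve as the 0% inhibition reference.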

[11] = NCI Yeast Anticancer Drug Screen. Data for the wt2 strain (AID 169); settings: S. cerevisiae wt2 strain growth inhibition, active compounds read high
Summary of the method: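 This strain belongs to a panel of yeast strains with defined genetic alterations in DNA damage repair or cell cycle control. Compounds are applied, and growth inhibition is measured against vehicle-treated cultures.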

[12] = NCI Yeast Anticancer Drug Screen. Data for the mlh1 strain (AID 171);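 note: 0% = growth of vehicle-treated control cultures of the same strain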; settings: S. cerevisiae mlh1 strain growth inhibition, active compounds read high
Summary of the method: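 Growth of the mutant yeast strain after compound exposure, expressed as inhibition relative to vehicle-only controls.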

[13] = NCI Yeast Anticancer Drug Screen. Data for the sgs1 strain (AID 173);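 note: 0% = growth of vehicle-only control cultures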; settings: S. cerevisiae sgs1 mutant, active compounds read high
Summary of the method: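 Growth of a yeast strain bearing a defined genetic alteration is measured after compound treatment. Inhibition is expressed relative to vehicle-only controls.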

[14] = NCI Yeast Anticancer Drug Screen. Data for the mlh1 rad18 strain (AID 175); settings: S. cerevisiae mlh1 rad18 strain growth inhibition, active compounds read high
Summary of the method: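 Read-out is yeast growth inhibition, calculated against vehicle-only controls. The compound was applied to a strain engineered with DNA damage repair alterations.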

[15] = NCI Yeast Anticancer Drug Screen. Data for the rad18 strain (AID 177); settings: S. cerevisiae rad18 mutant growth inhibition, active compounds read high
Summary of the method: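 Growth of the mutant yeast strain after compound exposure, normalised to vehicle-only cultures.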

[16] = at 5.0 µM (retest, dose inferred, filed as 0.5)
[17] = at 50.0 µM (retest, dose inferred, filed as 5.0)

Measured: growth inhibition

CCC[CH2][Sn]([CH2]CCC)([CH2]CCC)/[C](=C/[Si](C)(C)c1ccccc1)c1ccc2c(c1)OCO2
active: [1]; at 11.0 µM 92% | [1]; at 33.0 µM 90% | [1]; at 100.0 µM 87% | [2]; at 11.0 µM 94% | [2]; at 33.0 µM 92% | [2]; at 100.0 µM 89% | [3]; at 100.0 µM 74% | [4]; at 11.0 µM 95% | [4]; at 33.0 µM 92% | [4]; at 100.0 µM 93% | [5]; at 3.7 µM 72% | [5]; at 11.0 µM 89% | [5]; at 33.0 µM 87% | [5]; at 50.0 µM 91.2% | [5]; at 100.0 µM 87% | [6]; at 11.0 µM 94% | [6]; at 33.0 µM 92% | [6]; at 50.0 µM 93.7% | [6]; at 100.0 µM 91% | [7]; [16] 75% | [7]; [17] 75% | [7]; at 50.0 µM 91.8% | [8]; at 11.0 µM 92% | [8]; at 33.0 µM 89% | [8]; at 100.0 µM 84% | [9]; at 50.0 µM 91.3% | [10]; at 11.0 µM 93% | [10]; at 33.0 µM 89% | [10]; at 50.0 µM 92% | [10]; at 100.0 µM 89% | [11]; at 11.0 µM 95% | [11]; at 33.0 µM 92% | [11]; at 100.0 µM 93% | [12]; at 11.0 µM 93% | [12]; at 33.0 µM 92% | [12]; at 100.0 µM 91% | [13]; at 11.0 µM 94% | [13]; at 33.0 µM 90% | [13]; at 100.0 µM 90% | [14]; at 50.0 µM 89%
inactive: [1]; at 1.2 µM 11% | [1]; at 3.7 µM 48% | [2]; at 1.2 µM 3% | [2]; at 3.7 µM 15% | [3]; at 1.2 µM 6% | [3]; at 3.7 µM 17% | [3]; at 11.0 µM 33% | [3]; at 33.0 µM 66% | [4]; at 1.2 µM 0% | [4]; at 3.7 µM 26% | [5]; at 1.2 µM 13% | [5]; [16] 67% | [5]; [17] 67% | [6]; at 1.2 µM -1% | [6]; at 3.7 µM 17% | [6]; [16] 27% | [6]; [17] 27% | [8]; at 1.2 µM -5% | [8]; at 3.7 µM 4% | [9]; [16] 7% | [9]; [17] 7% | [10]; at 1.2 µM -2% | [10]; at 3.7 µM 10% | [10]; [16] 14% | [10]; [17] 14% | [11]; at 1.2 µM 0% | [11]; at 3.7 µM 35% | [12]; at 1.2 µM 7% | [12]; at 3.7 µM 47% | [13]; at 1.2 µM 1% | [13]; at 3.7 µM 44% | [14]; [16] 44% | [14]; [17] 44%

BrC1C2CCC3OC3C12 (stereo unspecified)
inactive: [1]; at 1.2 µM 3% | [1]; at 3.7 µM 16% | [2]; at 1.2 µM 0% | [2]; at 3.7 µM 1% | [3]; at 1.2 µM 9% | [3]; at 3.7 µM 27% | [4]; at 1.2 µM 2% | [4]; at 3.7 µM 3% | [5]; at 1.2 µM 3% | [5]; at 3.7 µM 7% | [5]; [16] 41% | [6]; at 1.2 µM 0% | [6]; at 3.7 µM 5% | [6]; [16] 28% | [7]; [16] 65% | [8]; at 1.2 µM 2% | [8]; at 3.7 µM -3% | [8]; at 11.0 µM 53% | [9]; [16] 8% | [10]; at 1.2 µM -4% | [10]; at 3.7 µM -5% | [10]; [16] 2% | [10]; at 11.0 µM 42% | [11]; at 1.2 µM -1% | [11]; at 3.7 µM 2% | [12]; at 1.2 µM -1% | [12]; at 3.7 µM 4% | [13]; at 1.2 µM -1% | [13]; at 3.7 µM 11% | [15]; at 1.2 µM 1% | [15]; at 3.7 µM 7%
active: [1]; at 11.0 µM 97% | [1]; at 33.0 µM 99% | [1]; at 100.0 µM 99% | [2]; at 11.0 µM 96% | [2]; at 33.0 µM 98% | [2]; at 100.0 µM 99% | [3]; at 11.0 µM 70% | [3]; at 33.0 µM 89% | [3]; at 100.0 µM 96% | [4]; at 11.0 µM 77% | [4]; at 33.0 µM 99% | [4]; at 100.0 µM 99% | [5]; at 11.0 µM 92% | [5]; at 33.0 µM 97% | [5]; [17] 99% | [5]; at 50.0 µM 99.5% | [5]; at 100.0 µM 98% | [6]; at 11.0 µM 93% | [6]; at 33.0 µM 99% | [6]; [17] 100% | [6]; at 50.0 µM 99.7% | [6]; at 100.0 µM 99% | [7]; [17] 100% | [7]; at 50.0 µM 99.5% | [8]; at 33.0 µM 99% | [8]; at 100.0 µM 99% | [9]; [17] 99% | [9]; at 50.0 µM 99% | [10]; at 33.0 µM 99% | [10]; [17] 100% | [10]; at 50.0 µM 99.3% | [10]; at 100.0 µM 99% | [11]; at 11.0 µM 98% | [11]; at 33.0 µM 99% | [11]; at 100.0 µM 99% | [12]; at 11.0 µM 86% | [12]; at 33.0 µM 99% | [12]; at 100.0 µM 99% | [13]; at 11.0 µM 98% | [13]; at 33.0 µM 99% | [13]; at 100.0 µM 99% | [14]; [16] 74% | [14]; [17] 99% | [14]; at 50.0 µM 99.5% | [15]; at 11.0 µM 95% | [15]; at 33.0 µM 98% | [15]; at 100.0 µM 99%
